According to the supplement of paper PMC7411054:
Counter-ions that a name gives are not always drawn.

Key:
Test in all cases: phenotypically active (imaging signature differs from DMSO and reproducible) at any of 0.3-9 uM (binary (1 = active, 0 = inactive)); higher = active
Conditions in all cases: treatment time: 24 h
A549-ACTB-RAB5A = tested on: A549-ACTB-RAB5A
Summary of the method: (§1)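 After 24 h at 0.3, 1, 3 or 9 µM, with four wells per treatment, fifteen gene-edited A549, HepG2 and WPMY1 reporter lines carrying BFP, GFP and RFP/FusionRed were imaged live. Each well's live-cell features were expressed relative to solvent control wells. Deviation required ≥3 of 4 wells past the 95th percentile of control Euclidean distances, and reproducibility a median replicate Pearson correlation over the 95th percentile of non-replicates. Phenotypic activity rested on both.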

A549-CANX-COX4 = tested on: A549-CANX-COX4
Summary of the method: as §1

A549-GM130-SQSTM1 = tested on: A549-GM130-SQSTM1
Summary of the method: as §1

A549-TP53BP1-CLTA = tested on: A549-TP53BP1-CLTA
Summary of the method: as §1

A549-TUBA1B-RELA = tested on: A549-TUBA1B-RELA
Summary of the method: as §1

HepG2-ACTB-RAB5A = tested on: HepG2-ACTB-RAB5A
Summary of the method: as §1

HepG2-CANX-COX4 = tested on: HepG2-CANX-COX4
Summary of the method: as §1

HepG2-GM130-SQSTM1 = tested on: HepG2-GM130-SQSTM1
Summary of the method: as §1

HepG2-TP53BP1-CLTA = tested on: HepG2-TP53BP1-CLTA
Summary of the method: as §1

HepG2-TUBA1B-RELA = tested on: HepG2-TUBA1B-RELA
Summary of the method: as §1

WPMY1-ACTB-RAB5A = tested on: WPMY1-ACTB-RAB5A
Summary of the method: as §1

WPMY1-CANX-COX4 = tested on: WPMY1-CANX-COX4
Summary of the method: as §1

WPMY1-GM130-SQSTM1 = tested on: WPMY1-GM130-SQSTM1
Summary of the method: as §1

WPMY1-TP53BP1-CLTA = tested on: WPMY1-TP53BP1-CLTA
Summary of the method: as §1

WPMY1-TUBA1B-RELA = tested on: WPMY1-TUBA1B-RELA
Summary of the method: as §1

Measured: phenotypically active

CC(C)(C)NC(=O)[C@@H]1CN(Cc2cccnc2)CCN1C[C@@H](O)C[C@@H](Cc1ccccc1)C(=O)N[C@H]1c2ccccc2C[C@H]1O [indinavir]
inactive: A549-ACTB-RAB5A 0 | A549-CANX-COX4 0 | A549-GM130-SQSTM1 0 | A549-TP53BP1-CLTA 0 | A549-TUBA1B-RELA 0 | HepG2-ACTB-RAB5A 0 | HepG2-CANX-COX4 0 | HepG2-GM130-SQSTM1 0 | HepG2-TP53BP1-CLTA 0 | HepG2-TUBA1B-RELA 0 | WPMY1-ACTB-RAB5A 0 | WPMY1-CANX-COX4 0 | WPMY1-GM130-SQSTM1 0 | WPMY1-TP53BP1-CLTA 0 | WPMY1-TUBA1B-RELA 0

O=C(O)c1ccc(O)c2ncccc12
inactive: A549-ACTB-RAB5A 0 | A549-CANX-COX4 0 | A549-GM130-SQSTM1 0 | A549-TP53BP1-CLTA 0 | A549-TUBA1B-RELA 0 | HepG2-ACTB-RAB5A 0 | HepG2-CANX-COX4 0 | HepG2-GM130-SQSTM1 0 | HepG2-TP53BP1-CLTA 0 | HepG2-TUBA1B-RELA 0 | WPMY1-ACTB-RAB5A 0 | WPMY1-CANX-COX4 0 | WPMY1-GM130-SQSTM1 0 | WPMY1-TP53BP1-CLTA 0 | WPMY1-TUBA1B-RELA 0

O=P(O)(O)C(O)(Cn1ccnc1)P(=O)(O)O [zoledronic-acid]
inactive: A549-ACTB-RAB5A 0 | A549-CANX-COX4 0 | A549-GM130-SQSTM1 0 | A549-TP53BP1-CLTA 0 | A549-TUBA1B-RELA 0 | HepG2-ACTB-RAB5A 0 | HepG2-CANX-COX4 0 | HepG2-GM130-SQSTM1 0 | HepG2-TP53BP1-CLTA 0 | HepG2-TUBA1B-RELA 0 | WPMY1-ACTB-RAB5A 0 | WPMY1-CANX-COX4 0 | WPMY1-GM130-SQSTM1 0 | WPMY1-TP53BP1-CLTA 0 | WPMY1-TUBA1B-RELA 0

CC1(C(=O)O)CCC2(C)CCC3(C)C(=CC(=O)C4C5(C)CCC(OC6OC(C(=O)O)C(O)C(O)C6OC6OC(C(=O)O)C(O)C(O)C6O)C(C)(C)C5CCC43C)C2C1 (stereo not given) [Glycyrrhizic acid]
inactive: A549-ACTB-RAB5A 0 | A549-CANX-COX4 0 | A549-GM130-SQSTM1 0 | A549-TP53BP1-CLTA 0 | A549-TUBA1B-RELA 0 | HepG2-ACTB-RAB5A 0 | HepG2-CANX-COX4 0 | HepG2-GM130-SQSTM1 0 | HepG2-TP53BP1-CLTA 0 | HepG2-TUBA1B-RELA 0 | WPMY1-ACTB-RAB5A 0 | WPMY1-CANX-COX4 0 | WPMY1-GM130-SQSTM1 0 | WPMY1-TP53BP1-CLTA 0 | WPMY1-TUBA1B-RELA 0

O=[N+]([O-])c1c(Nc2cc(F)cc(Cl)c2)ccc2nonc12
inactive: A549-ACTB-RAB5A 0 | A549-CANX-COX4 0 | A549-GM130-SQSTM1 0 | A549-TP53BP1-CLTA 0 | A549-TUBA1B-RELA 0 | HepG2-ACTB-RAB5A 0 | HepG2-CANX-COX4 0 | HepG2-GM130-SQSTM1 0 | HepG2-TP53BP1-CLTA 0 | HepG2-TUBA1B-RELA 0 | WPMY1-ACTB-RAB5A 0 | WPMY1-CANX-COX4 0 | WPMY1-GM130-SQSTM1 0 | WPMY1-TP53BP1-CLTA 0 | WPMY1-TUBA1B-RELA 0

O=C(O)[C@H](O)[C@@H](O)[C@H](O[C@@H]1O[C@H](CO)[C@H](O)[C@H](O)[C@H]1O)[C@H](O)CO [Lactobionic acid]
inactive: A549-ACTB-RAB5A 0 | A549-CANX-COX4 0 | A549-GM130-SQSTM1 0 | A549-TP53BP1-CLTA 0 | A549-TUBA1B-RELA 0 | HepG2-ACTB-RAB5A 0 | HepG2-CANX-COX4 0 | HepG2-GM130-SQSTM1 0 | HepG2-TP53BP1-CLTA 0 | HepG2-TUBA1B-RELA 0 | WPMY1-ACTB-RAB5A 0 | WPMY1-CANX-COX4 0 | WPMY1-GM130-SQSTM1 0 | WPMY1-TP53BP1-CLTA 0 | WPMY1-TUBA1B-RELA 0

CN(C)CCOC(c1ccc(Cl)cc1)c1ccccn1 (stereo not given) [carbinoxamine]
inactive: A549-ACTB-RAB5A 0 | A549-CANX-COX4 0 | A549-GM130-SQSTM1 0 | A549-TP53BP1-CLTA 0 | A549-TUBA1B-RELA 0 | HepG2-ACTB-RAB5A 0 | HepG2-CANX-COX4 0 | HepG2-GM130-SQSTM1 0 | HepG2-TP53BP1-CLTA 0 | HepG2-TUBA1B-RELA 0 | WPMY1-ACTB-RAB5A 0 | WPMY1-CANX-COX4 0 | WPMY1-GM130-SQSTM1 0 | WPMY1-TP53BP1-CLTA 0 | WPMY1-TUBA1B-RELA 0

O=C(NCc1ccccn1)Nc1nnc(-c2ccco2)o1
inactive: A549-ACTB-RAB5A 0 | A549-CANX-COX4 0 | A549-GM130-SQSTM1 0 | A549-TP53BP1-CLTA 0 | A549-TUBA1B-RELA 0 | HepG2-ACTB-RAB5A 0 | HepG2-CANX-COX4 0 | HepG2-GM130-SQSTM1 0 | HepG2-TP53BP1-CLTA 0 | HepG2-TUBA1B-RELA 0 | WPMY1-ACTB-RAB5A 0 | WPMY1-CANX-COX4 0 | WPMY1-GM130-SQSTM1 0 | WPMY1-TP53BP1-CLTA 0 | WPMY1-TUBA1B-RELA 0

CN(CCOc1ccc(C[C@H](Nc2ccccc2C(=O)c2ccccc2)C(=O)O)cc1)c1ccccn1 [GW 1929 hydrochloride]
inactive: A549-ACTB-RAB5A 0 | A549-CANX-COX4 0 | A549-GM130-SQSTM1 0 | A549-TP53BP1-CLTA 0 | A549-TUBA1B-RELA 0 | HepG2-ACTB-RAB5A 0 | HepG2-CANX-COX4 0 | HepG2-GM130-SQSTM1 0 | HepG2-TP53BP1-CLTA 0 | HepG2-TUBA1B-RELA 0 | WPMY1-ACTB-RAB5A 0 | WPMY1-CANX-COX4 0 | WPMY1-GM130-SQSTM1 0 | WPMY1-TP53BP1-CLTA 0 | WPMY1-TUBA1B-RELA 0

COc1ccc2c(c1)N(C(C)=O)[C@H]1[C@@H]3CO[C@H](C)[C@@H]4CN5CC[C@]21[C@@H]5C[C@H]34 [Strychnospermine]
inactive: A549-ACTB-RAB5A 0 | A549-CANX-COX4 0 | A549-GM130-SQSTM1 0 | A549-TP53BP1-CLTA 0 | A549-TUBA1B-RELA 0 | HepG2-ACTB-RAB5A 0 | HepG2-CANX-COX4 0 | HepG2-GM130-SQSTM1 0 | HepG2-TP53BP1-CLTA 0 | HepG2-TUBA1B-RELA 0 | WPMY1-ACTB-RAB5A 0 | WPMY1-CANX-COX4 0 | WPMY1-GM130-SQSTM1 0 | WPMY1-TP53BP1-CLTA 0 | WPMY1-TUBA1B-RELA 0

Cc1cc(O)cc2c1C(=O)Oc1cc3c(c(O)c1O2)C(=O)OC3 [Variolaric acid]
inactive: A549-ACTB-RAB5A 0 | A549-CANX-COX4 0 | A549-GM130-SQSTM1 0 | A549-TP53BP1-CLTA 0 | A549-TUBA1B-RELA 0 | HepG2-ACTB-RAB5A 0 | HepG2-CANX-COX4 0 | HepG2-GM130-SQSTM1 0 | HepG2-TP53BP1-CLTA 0 | HepG2-TUBA1B-RELA 0 | WPMY1-ACTB-RAB5A 0 | WPMY1-CANX-COX4 0 | WPMY1-GM130-SQSTM1 0 | WPMY1-TP53BP1-CLTA 0 | WPMY1-TUBA1B-RELA 0
